The results in this text go back to PubChem BioAssay (NCATS).

Results filed as inconclusive are left out. Activity calls are given as the source filed them. Calls come from the whole dose curve; as a rule, active = well fitted inhibition curve with a large enough effect; inconclusive = small, poorly fitted or top-dose-only effect; inactive = flat fitted curve, though single readings scatter.
% is set by controls: 0 for no effect and ±100 for the full control effect; potency is the fitted concentration of half-maximal effect.

Calcium and integrin-binding protein 1 (Homo sapiens), sequence (Q99828 whole entry, looked up): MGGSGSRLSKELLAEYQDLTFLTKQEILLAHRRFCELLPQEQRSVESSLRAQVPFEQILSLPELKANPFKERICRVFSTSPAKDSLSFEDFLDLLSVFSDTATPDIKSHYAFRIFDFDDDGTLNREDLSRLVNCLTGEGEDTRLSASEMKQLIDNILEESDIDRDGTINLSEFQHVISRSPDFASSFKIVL

The target of this experiment is Calcium and integrin-binding protein 1 (Homo sapiens) (UniProt Q99828). Briefly: Primary qHTS for Identification of Calcium Integrin Binding Protein 1 (CIB1) Competitor (AID 1508620).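 For activity change, negative = inhibition: GST tagged CIB1 binding a fluorescein labelled alphaIIb integrin peptide tracer; top concentration of the series differs between compounds.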 To be noted: CIB1-GST / FITC-alphaIIb peptide fluorescence polarization; series mostly up to 114 µM; activity change, negative = inhibition: at the top concentration. In outline:
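CIB1-GST (1 uM final) and compound incubated 15 min at room temperature before adding FITC-alphaIIb peptide tracer (100 nM final). Competition for binding read by fluorescence polarization (ex 480, em 540) after another 15 min at room temperature.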
As for `CN1CCN(c2ccc(OC(F)(F)F)c(Nc3ncc4c(n3)-c3c(c(C(N)=O)nn3CCO)CC4)c2)CC1`, the “activity change, negative = inhibition” value is -1.15% (inactive).
Still for that read-out and setting: to `CC(=O)c1c(C)cc2cccc(O)c2c1O[C@@H]1O[C@H](CO)[C@@H](O)[C@H](O)[C@H]1O` belongs 4.84% [at 57.7 µM] (inactive); to `Cc1ccc(C2(C(=O)N3CCC(n4nc(-c5ccccc5)oc4=O)CC3)CC2)cc1`, -0.168% (inactive).
As to `COc1ccc(C(=O)O[C@H]2C=COC=C3C=C4C(=O)N(C)C(=S)C(=O)N4[C@@H]32)cc1Oc1cc(C=O)ccc1O`, the Potency was 22.4 µM (active).
As for `O=C(Nc1ccccc1)N1CCC(Cc2cnc3ccccc3c2)CC1`, the “activity change, negative = inhibition” value is 1.27% (inactive).
Same read-out and setting: the figure for `C[C@@H]1C[C@H]2O[C@@]3(O[C@@H]2C(C)(C)O)C(O)[C@@]2(C)C4CCC5C(C)(C)[C@@H](O[C@H]6OC[C@H](O)[C@@H](O)[C@@H]6O)CC[C@@]56C[C@@]46CC[C@]2(C)C13` (stereo partly drawn) is 0.962% [at 30.2 µM] (inactive); for `CC(=O)OC/C(=C/C(=O)O)CC[C@@H]1C(C=O)=CC[C@@H]2C(C)(C)CCC[C@@]12C` it is -2.47% [at 57.7 µM] (inactive).
The same measure, in the same setting: the figure for `CCNC(=O)N1CCCN(c2ccc(C(=O)NCCc3ccc(Cl)cc3Cl)cc2NC(=O)c2cccc(Cl)c2)CC1` is 7.27% (inactive); for `O=C(C1CCCCC1)N(CCN1CCN(c2ccccc2O)CC1)c1ccccn1` it is 1.07% (inactive).
Regarding `CC1(C)CC[C@]2(C(=O)O)CC[C@]3(C)C(=CCC4[C@@]5(C)C[C@@H](O)[C@H](O)C(CO)(CO)C5CC[C@]43C)C2[C@@H]1O` (stereo partly drawn), the “activity change, negative = inhibition” value was -7.01% [at 57.7 µM] (inactive).
Still for that read-out and setting: the figure for `COc1cc(F)c(C(C)C)cc1-c1ccc(C(F)(F)F)cc1CN1C(=O)OC(c2cc(C(F)(F)F)cc(C(F)(F)F)c2)C1C` (stereo not drawn) is 2.49% (inactive).
`NCC(CNc1nc(Nc2cccc(NC(=O)N3CCCC3)c2)ncc1I)C(=O)c1cccs1` (stereo not drawn): the “activity change, negative = inhibition” value was 6.53% (inactive).
The same measure, in the same setting: to `N#Cc1ccc2ncnc(NCCc3ccccc3)c2c1` belongs 1.5% (inactive); to `C/C=C(\C)C(=O)OC1C=C(C)CC(OC(=O)c2ccc(O)cc2)C2C1(C)CCC2(O)C(C)C` (stereo not drawn), 5.37% [at 57.7 µM] (inactive).
On the same count and under the same terms, the figure for `O=S(=O)(NCc1ccccn1)c1ccc(Br)c2ccccc12` is 1.24% (inactive); for `CC1(C)Oc2ncnc(N)c2N=C1c1ccc(C23CCC(CC(=O)O)(CC2)CC3)cc1` it is 1.4% (inactive).
For the compound `CCOC(=O)CCNc1cc(N2CCc3ccccc3CC2)nc(-c2cccnc2)n1`, the “activity change, negative = inhibition” value was -7.63% (inactive).
On the same count and under the same terms, to `Cc1nc2ccc(CN(C)c3ccc(C(=O)NC(CCC(=O)O)C(=O)O)s3)cc2c(=O)[nH]1` (stereo not drawn) belongs -7.9% (inactive); to `C/C=C\NC(=O)C1NC(=O)C(CC(N)=O)NC(=O)C(NC(=O)C(=O)C(C)CC)Cc2ccc(O)c(c2)-c2cccc3c2NC(=O)C3(O)C1O` (stereo not drawn), 0.181% [at 30.2 µM] (inactive).
Consider `CCCN(CCc1ccsc1)C1CCc2c(O)cccc2C1` (stereo not drawn), for which the “activity change, negative = inhibition” value is 2.87% (inactive).
On the same count and under the same terms, the figure for `Clc1cccc(COc2cncc(N3CCNCC3)n2)c1` is 2.61% (inactive); for `C/C=C(/C)C(=O)O[C@H]1C=C(CO)C(=O)[C@H](OC(=O)/C(C)=C/CO)[C@H]1C(C)C` it is -15.4% [at 57.7 µM] (inactive).
On the same count and under the same terms, the figure for `Cc1cc2c(c(=O)o1)C=C1CC[C@H]([C@H](C)Cn3cnc(=N)c4[nH]cnc43)C[C@@H]1O2` is 8.94% (inactive); for `Nc1ncnc2c1nc(Cl)n2C1OC2COP(=O)(O)OC2C1O` (stereo not drawn) it is 2.97% (inactive); for `CCCc1cc2c(N3CCN(C4=NCC(C)(C)S4)CC3)ncnc2s1` it is 0.37% (inactive).
For the compound `C=C1CCCC2(C)CCC(C(C)(C)OC3OC(C)C(O)C(O)C3OC(=O)/C(C)=C\C)CC12` (stereo not drawn), the “activity change, negative = inhibition” value was -15.8% [at 57.7 µM] (inactive).
Still for that read-out and setting: the figure for `CCCN1CCC=C(c2cc(-c3ccc(C)cc3)no2)C1` is 1.16% (inactive); for `CC(O)(C(=O)C1CC1(CO)COC1OC(CO)C(O)C(O)C1O)C1C(O)CC2C3CC=C4CC(O)CC(O)C4(C)C3C(O)CC21C` (stereo not drawn) it is 1.47% [at 30.2 µM] (inactive).
On the same count and under the same terms, the figure for `Cc1cc(N2CCOCC2)ccc1Nc1nc(NC2CCCCC2)c2[nH]cnc2n1` is -0.688% (inactive); for `O=C(NCCCCN1CCN(c2cccc(Cl)c2Cl)CC1)c1cc2ccccc2s1` it is -7.62% (inactive).
The same measure, in the same setting: the figure for `CC[C@@H](Nc1c(Nc2cccc(C(=O)N(C)C)c2O)c(=O)c1=O)c1cc(C(C)C)co1` is -0.603% (inactive).
Consider `Nc1nc2c(nc(Br)n2[C@@H]2O[C@@H]3COP(=O)(O)O[C@H]3[C@H]2O)c(=O)[nH]1`, for which the “activity change, negative = inhibition” value was -1.75% (inactive).
Regarding `Cn1ncnc1[C@@H]1c2n[nH]c(=O)c3cc(F)cc(c23)N[C@H]1c1ccc(F)cc1`, the “activity change, negative = inhibition” value is 1.33% (inactive).
For the compound `CN1CCC(c2cn(C)c3ccc(OS(=O)(=O)c4c(F)cccc4F)cc23)CC1`, the “activity change, negative = inhibition” value was -2.53% (inactive).
Still for that read-out and setting: the figure for `Fc1ccc(-c2nc(-c3c(F)cccc3F)[nH]c2-c2ccncc2)cc1` is 3.84% (inactive); for `N#Cc1cc(C2=Nc3ccc(Br)cc3NC(=O)C2)ccn1` it is 4.46% (inactive).
On the same count and under the same terms, to `CC(C)(Cc1nc(-c2ccc(O)cn2)no1)C(=O)NC1=C(C(=O)O)CCCC1` belongs -5.93% (inactive); to `COC1CC(O[C@H]2CC[C@]3(C)C4CC[C@]5(C)C(C6=CC(=O)OC6)=CCC56OC46CC[C@@H]3C2)OC(C)C1O[C@@H]1O[C@H](CO[C@@H]2O[C@H](CO)[C@@H](O)[C@H](O)[C@H]2O)[C@@H](O)[C@H](O)[C@H]1O` (stereo partly drawn), 0.96% [at 30.2 µM] (inactive).
